Most compounds without a hit are left out; they make up all but 1.1% or so of the library.
NSD2 inh – NSD2 histone methyltransferase inhibitors, primary screen, biochemical, AlphaScreen, single concentration, set 2. Histone-lysine N-methyltransferase NSD2 (Homo sapiens), O96028. inhibition, % at 12.5 µM. NSD2 peptide methylation, 120 min. AID 743445, 2014. hit rate 0.54% among 310,000; in the data active means inhibition above about 50%
Keap1-Nrf2 PPI – Keap1-Nrf2 protein-protein interaction inhibitors, primary screen, biochemical, fluorescence polarization, single point. Keap1 Kelch-Nrf2 peptide fluorescence polarization, 1536-well. inhibition, % at 9.4 µM. hit rate 0.15% among 340,000; in the data active means inhibition above about 12%;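 further: human Keap1 Kelch domain with fluorescein labeled Nrf2 9mer peptide probe; 0% = neutral control wells and 100% = peptide positive control; higher means more block of Keap1 binding to Nrf2 peptide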
C-LANA FP – inhibitors of KSHV C-LANA binding to DNA, primary screen, biochemical, fluorescence polarization, FAM-LBS DNA, MBP-C-LANA, single point | inhibition, % at 9 µM | hit rate 0.078% among 340,000;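 active means highest replicate inhibition at or above 60% at 9 µM, even if other replicates fall short; inactive means all replicates below 60% inhibition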;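 further: 0% = neutral control wells and 100% = 4 µM acridine orange control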
N-glyco inh – increase of ERlucT glycosylation luciferase signal, primary screen, N-linked glycosylation inhibitor project, D54 ERlucT cells, luminescence, set 2. D54 ERlucT glycosylation luciferase reporter, 24 h; percent of 100 nM tunicamycin response. reporter increase, % at 12.5 µM. hit rate 0.23% among 360,000;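 active means mean luciferase reporter signal, scaled so untreated is 0 and the glycosylation-blocking control 100, at or above a set limit in every replicate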;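 further: luciferase carries N-glycosylation sites so blocking glycosylation raises the light; 0% = median of neutral control wells and 100% = median of 100 nM tunicamycin wells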
HDAC3 inh – HDAC3 deacetylase inhibitors, primary screen, biochemical, fluorescence, cell-free homogeneous | Histone deacetylase 3 (Homo sapiens), O15379 | recombinant HDAC3, fluorogenic peptide/trypsin coupled | inhibition, % at 8.3 µM | hit rate 0.15% among 320,000 | AID 2718, 2010; in the data active means inhibition above about 26%, passing the limit was not always enough
CASP6 VEID inh – human caspase-6 inhibitors, primary screen, biochemical, VEID-R110 fluorescence, single point, set 2. hit rate 0.53% among 350,000. P55212. inhibition, % at 12.5 µM. purified caspase-6, Z-VEID-R110 cleavage fluorescence;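 active means mean inhibition across replicates at least about 35%, with every replicate also reaching that limit, limit read from the data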;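 further: 0% = median of neutral control wells and 100% = no fluorescence left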
Target sequence (P55212 24-179 limits assumed): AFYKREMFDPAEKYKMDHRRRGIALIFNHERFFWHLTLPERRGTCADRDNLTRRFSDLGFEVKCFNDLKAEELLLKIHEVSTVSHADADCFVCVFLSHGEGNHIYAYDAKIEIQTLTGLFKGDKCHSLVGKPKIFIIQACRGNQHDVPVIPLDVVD
Target sequence (P55212 194-293 limits assumed): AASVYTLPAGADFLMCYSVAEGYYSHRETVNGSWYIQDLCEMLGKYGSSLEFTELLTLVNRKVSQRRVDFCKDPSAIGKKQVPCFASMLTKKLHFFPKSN
* = called active by the depositor.

Results for NC(=O)C1CCN(c2nc(-c3cccnc3)cs2)CC1 ?
Keap1-Nrf2 PPI: 12.8*; C-LANA FP: 18.4; N-glyco inh: 2.4; HDAC3 inh: 2.1

What do the screens show for `O=C(O)c1cc(Nc2cc(Cl)c3nonc3c2[N+](=O)[O-])ccc1O`?
NSD2 inh: 15.7; Keap1-Nrf2 PPI: 7.2; C-LANA FP: 0.6; N-glyco inh: 2.8; HDAC3 inh: 2.0; CASP6 VEID inh: 49.5*

What do the screens show for `O=C(O)c1ccccc1NS(=O)(=O)c1ccc(NN=Cc2ccccc2F)c([N+](=O)[O-])c1`?
NSD2 inh: 2.9; Keap1-Nrf2 PPI: 1.5; C-LANA FP: 5.6; N-glyco inh: 2.8; HDAC3 inh: 10.4; CASP6 VEID inh: 41.1*

Results for COc1ccc(NC(=O)Nc2ccc3c(c2)C(=O)N([C@@H](C)CO)C[C@@H](C)[C@H](CN(C)C(=O)Nc2cccc4ccccc24)OCCCC[C@@H](C)O3)cc1 ?
CASP6 VEID inh: -2.6

What do the screens show for `COc1ccc2nc(NC(=O)c3cccs3)sc2c1`?
NSD2 inh: -3.5; N-glyco inh: 1.6; HDAC3 inh: -2.7; CASP6 VEID inh: -12.3

What do the screens show for `CC(=O)OCC1=C(C(=O)O)N2C(=O)[C@@H](NC(=O)CSc3ccncc3)[C@H]2SC1`?
NSD2 inh: 8.3; Keap1-Nrf2 PPI: -0.9; C-LANA FP: 5.1; N-glyco inh: 0.6; CASP6 VEID inh: 38.4*

Results for CCOc1ccc(CCNC(=O)CCS(=O)(=O)c2ccc(OC)cc2)cc1OCC ?
NSD2 inh: 21.1; Keap1-Nrf2 PPI: 1.5; C-LANA FP: 3.2; N-glyco inh: 1.7; HDAC3 inh: 4.5; CASP6 VEID inh: 38.5*

What do the screens show for `Cc1ccc(S(=O)(=O)N2CCC3(CC2)OCCN3S(=O)(=O)c2cccs2)cc1`?
NSD2 inh: -1.4; Keap1-Nrf2 PPI: -0.9; C-LANA FP: 1.4; N-glyco inh: -1.5; HDAC3 inh: -0.1; CASP6 VEID inh: -1.8

Results for COCC#Cc1cnc2c(c1)C(=O)N([C@H](C)CO)C[C@@H](C)[C@H](CN(C)C(=O)CCN1CCCCC1)O2 ?
CASP6 VEID inh: -13.3

How did O=C(c1ccccc1F)N1CC(=O)N2[C@H](CO)[C@H](c3ccc(-c4ccc(F)cc4)cc3)[C@H]2C1 do in these assays?
CASP6 VEID inh: 1.0

How did CCCN(C(=O)c1ccc2c(SCC(=O)O)c3c(nc2c1)CCC3)c1cccc(C)c1 do in these assays?
NSD2 inh: 18.1; Keap1-Nrf2 PPI: -0.4; C-LANA FP: -0.6; N-glyco inh: 2.0; HDAC3 inh: -4.0; CASP6 VEID inh: 65.4*

What do the screens show for `CCCNC(=O)Nc1ccc2c(c1)C(=O)N(C)C[C@H](OC)[C@H](C)CN(Cc1cncnc1)[C@H](C)CO2`?
CASP6 VEID inh: 0.6

What do the screens show for `C[C@@H]1CN([C@@H](C)CO)C(=O)c2cccc(NC(=O)C3CCCCC3)c2O[C@@H]1CN(C)C(=O)Nc1cccc2ccccc12`?
CASP6 VEID inh: 2.1

Results for Nc1ccccc1NC(=O)c1ccccc1N ?
NSD2 inh: -10.7; Keap1-Nrf2 PPI: -4.0; C-LANA FP: 0.3; N-glyco inh: 1.4; HDAC3 inh: 19.8

Results for COCCOC(=O)c1[nH]c2c(c1C)C(=O)CC(c1ccco1)C2 (stereo unspecified) ?
Keap1-Nrf2 PPI: -2.4; C-LANA FP: 2.1; N-glyco inh: inconclusive; HDAC3 inh: 3.9; CASP6 VEID inh: 49.6*

What do the screens show for `CC(C)(C)c1ccc(CS(=O)(=O)CC(O)CN2CCCC2=O)cc1` (stereo unspecified)?
NSD2 inh: -0.1; Keap1-Nrf2 PPI: 2.7; C-LANA FP: 4.0; N-glyco inh: 3.6; HDAC3 inh: -6.9; CASP6 VEID inh: -1.5

How did C=CCOc1c(OC)cc(/C=N/Nc2cccc(C(=O)O)c2)c(Br)c1Br do in these assays?
NSD2 inh: 11.1; Keap1-Nrf2 PPI: -0.7; C-LANA FP: 1.9; N-glyco inh: 4.9; HDAC3 inh: 3.1; CASP6 VEID inh: 42.6*

What do the screens show for `O=[N+]([O-])c1ccc(O)c2ncccc12`?
Keap1-Nrf2 PPI: -5.3; C-LANA FP: -0.3; N-glyco inh: -5.8; HDAC3 inh: 5.3; CASP6 VEID inh: 63.5*

What do the screens show for `COc1ccc(/C=C2\C(=O)NC(=O)c3ccccc32)cc1OC`?
Keap1-Nrf2 PPI: 3.8; C-LANA FP: -0.2; N-glyco inh: 6.3; CASP6 VEID inh: 93.4*

Results for CCCNC(=O)N1[C@H](C#N)[C@@H](c2ccccc2-c2ccccc2F)[C@@H]1CO ?
CASP6 VEID inh: -2.9

Results for CO[C@H]1CN(C)C(=O)c2ccc(NC(C)=O)cc2OC[C@@H](C)N(Cc2nccs2)C[C@H]1C ?
CASP6 VEID inh: 1.8

What do the screens show for `C#CCOc1ccc(/C=C2/C(=O)N(c3ccc(S(N)(=O)=O)cc3)N=C2C)cc1OC`?
NSD2 inh: 5.2; N-glyco inh: 6.2; CASP6 VEID inh: 39.0*

Results for COc1ccc(Oc2c(OC)cc([N+](=O)[O-])c3ncccc23)cc1 ?
NSD2 inh: 5.1; Keap1-Nrf2 PPI: -1.2; C-LANA FP: -0.3; N-glyco inh: -3.1; CASP6 VEID inh: -11.3

How did C[C@H](CO)N1C[C@H](C)[C@H](CN(C)Cc2cccc(F)c2)Oc2ncc(C#C[C@@H](C)O)cc2C1=O do in these assays?
CASP6 VEID inh: 1.9

What do the screens show for `O=C(C1CCOCC1)N1CC(=O)N2[C@H](C1)[C@H](c1ccc(C#Cc3cccc(F)c3)cc1)[C@@H]2CO`?
CASP6 VEID inh: 1.1

How did O/N=C/c1cc(Br)ccc1OCc1ccccc1F do in these assays?
NSD2 inh: 0.0; Keap1-Nrf2 PPI: 0.3; C-LANA FP: -0.2; N-glyco inh: -1.7; HDAC3 inh: 7.4

What do the screens show for `Cc1ccccc1[C@@]1(C)ON(c2ccccc2C(F)(F)F)C1=O`?
Keap1-Nrf2 PPI: -7.7; C-LANA FP: 0.6; N-glyco inh: 8.0; HDAC3 inh: -2.6; CASP6 VEID inh: -2.4

What do the screens show for `CCC(C)(C)c1ccc(OCCCC[n+]2ccc(C)cc2)c(C(C)(C)CC)c1`?
NSD2 inh: 7.1; HDAC3 inh: 33.8*

What do the screens show for `Cc1ccc(NC(=O)CN2C(=O)N/C(=C/c3cc(C)n(-c4ccc(C(=O)O)cc4)c3C)C2=O)cc1`?
NSD2 inh: 40.3; Keap1-Nrf2 PPI: -1.8; C-LANA FP: 57.9; N-glyco inh: 2.3; CASP6 VEID inh: 53.7*

Compound activity from PubChem.
